Bioassay records as filed in PubChem.
D2 PAM-1: D2 dopamine receptor (human) potentiation. HEK293 T-REx D2, calcium flux, EC20 dopamine potentiation. potentiation, % at 10 µM. actives 0.34% (n = 340,000). AID 485347;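 active = potentiation over 3 SD above the plate norm, cut at about 30% in these data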; also: 0% is about no effect
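Tetracycline-induced HEK293 T-REx cells force-coupled to calcium signalling expressed D2; compounds were pin-added after a 10 s baseline, read kinetically 180 s, then an EC20 dopamine challenge followed with a further 180 s calcium read.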
D2 antagonist: D2 dopamine receptor (human) antagonism | P14416 | HEK293 TREx D2 cells, calcium flux, dopamine EC80 | inhibition, % at 10 µM | actives 2% (n = 340,000) | AID 485344; in the data active = inhibition above about 30%; inactive = below that, where a call was filed; also: 0% is about no effect
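Overnight-induced (tetracycline, 30 C) HEK293 T-REx cells carrying force-coupled D2 receive a no-wash calcium dye, then compound, then EC80 dopamine at 180 s; signals are read kinetically throughout.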
D2 ag-1: activates the human D2 dopamine receptor | actives 0.53% (n = 340,000) | activation, % at 2 µM | HEK293 T-REx D2 cells, calcium flux agonist mode | P14416 | AID 485358;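 active = activation over 3 SD above normal in the single-dose calcium agonist read, cut at about 30% in these data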; also: 0% is about no effect
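HEK293 Trex D2 cells, tetracycline-induced, o/n 30 C 5% CO2; no-wash Ca dye, RT 30–90 min; 10-cycle baseline, 23 nl cpd added, kinetic Ca read 180 s; agonist hits = positive Ca response.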
D2 ag-2: agonists of human D2 dopamine receptor (beta-arrestin) | DiscoveRx PathHunter D2 beta-arrestin, luminescence, 90 min; 100% = 57 uM dopamine signal | activation, % (test concentration not listed) | actives 0.084% (n = 360,000); in the data active = activation above about 40%; inconclusive = between about 15% and that limit
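DiscoveRx PathHunter D2 beta-arrestin cells (2,100/well) attached overnight, then compound-stimulated 90 min at 37 C in HBSS/10 mM HEPES/0.1% Tween-20 buffer; beta-galactosidase complementation read by luminescence after 1 h at ambient temperature. Dopamine 57 uM final (EC100) as control.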
D2 PAM-2: human D2 receptor positive allosteric modulation; DiscoveRx D2 beta-arrestin cells, luminescence, 90 min; 100% = 57 uM dopamine signal; AID 624464; actives 0.23% (n = 360,000); potentiation, % (test concentration not listed); in the data active = potentiation above about 50%; inconclusive = mostly about 30% to 49%
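D2 cells co-treated with compound plus 50 nM dopamine (EC20) for 90 min at 37 deg C to detect potentiation. Beta-arrestin recruitment was read as enzyme-fragment luminescence after 1 h at ambient temperature. Full response was set by 57 uM dopamine.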
D3 ag: D3 receptor agonism confirmed, beta-arrestin readout; shares compounds with D2 ag-1; Potency, µM (highest dose often 76.9 µM), without a hit: at the top dose activation, most hits filed as activators; actives 4% (n = 2,300); DiscoveRx D3 beta-arrestin cells, luminescence, 90 min;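 also: potency is read from the fitted curve at half-maximal effect; 100% = dopamine control response; nearly all actives have a fitted effect of over 70% in size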
Target sequence (P35462 whole entry, looked up): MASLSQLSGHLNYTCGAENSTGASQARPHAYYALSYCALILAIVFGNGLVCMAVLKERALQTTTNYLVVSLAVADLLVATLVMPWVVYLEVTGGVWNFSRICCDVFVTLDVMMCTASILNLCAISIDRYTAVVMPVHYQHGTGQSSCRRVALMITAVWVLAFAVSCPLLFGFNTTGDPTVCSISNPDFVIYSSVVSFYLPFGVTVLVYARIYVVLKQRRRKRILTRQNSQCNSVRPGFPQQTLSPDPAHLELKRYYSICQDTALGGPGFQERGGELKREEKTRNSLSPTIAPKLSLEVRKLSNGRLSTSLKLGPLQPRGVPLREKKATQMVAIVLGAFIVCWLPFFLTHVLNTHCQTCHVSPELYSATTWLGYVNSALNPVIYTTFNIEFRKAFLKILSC
D2 ag-3: activates human D2 dopamine receptor in D3 counterscreen; DiscoveRx PathHunter D2 beta-arrestin, luminescence, 90 min; response scale: percent relative to full dopamine signal; shares compounds with D2 ag-1; actives 5.9% (n = 2,300); Potency, µM (highest dose often 76.9 µM), inactives show at the highest dose activation, usual class: activators; also: potency is read from the fitted curve at half-maximal effect; % of control where 0% means no effect; nearly all actives have a fitted effect of over 70% in size
Numbers without * were called inactive; ? = inconclusive; . = no result given. An excerpt weighted towards active compounds, which were near 2.4% of everything screened. Unless noted, calls follow the shape of the dose curve; as a rule, active = well fitted activation curve with a large enough effect; inconclusive = small, poorly fitted or top-dose-only effect; inactive = flat fitted curve, though single readings scatter.

SMILES	D2 PAM-1	D2 antagonist	D2 ag-1	D2 ag-2	D2 PAM-2	D3 ag	D2 ag-3
COc1ccccc1C(=O)Nc1nc2ccccc2[nH]1	2.7	-8.7	-0.4	-3.9	-6.7	.	.
Nc1ccc(N2CCN(CCCCN3C(=O)C4CCCN4C3=O)CC2)cc1 (centres undefined)	-17.0	42.4*	63.1*	6.1	-15.6	23.2%	15.3%
CCCCn1c(N)c(N(CCC(C)C)C(=O)C2CC(=O)N(CCc3ccc(OC)c(OC)c3)C2)c(=O)[nH]c1=O (centres undefined)	5.8	8.5	-0.2	-0.8	4.1	-0.8%	-4.0%
CC(C)CC[n+]1ccccc1/C=C/c1ccc(N(C)C)cc1	10.6	4.6	10.4	-1.8	-9.7	10.4%	17.1%
Cc1c(C)n(C)c2ccc(C(=O)N3CCN(c4ccccn4)CC3)cc12	-21.0	31.4*	56.0*	10.5	10.9	?	20.3%
CC(=O)c1ccc(NC(=O)CN2CCN(c3ccccc3)CC2)cc1	-22.8	36.7*	82.8*	?	11.6	?	?
O=C(c1ccco1)N1CCN(C(=O)C2CCN(S(=O)(=O)c3cccs3)CC2)CC1	-10.6	-0.6	0.5	-4.7	-13.4	-0.1%	1.0%
Cc1cccc(N2CCN(C(=O)CNC(=O)C3CCCCC3)CC2)c1C	-3.8	0.9	0.6	2.5	14.2	.	.
COc1cccc(-c2ncc3ccccc3c2CO)c1	-9.4	0.4	-0.2	-1.4	-15.2	1.6%	-2.6%
CCC(c1nnnn1Cc1ccc2c(c1)OCO2)N1CCN(c2ccccc2)CC1 (centres undefined)	-33.2	78.7*	80.0*	?	0.3	3.4%	?
CCc1nc2c(OCc3ccc(F)cc3)cccn2c1N(C)C(=O)COc1ccccc1	.	.	.	4.2	0.6	.	.
Cc1cccc(C(=O)NC(=S)N2CCc3ccccc3C2)c1	7.2	8.6	0.7	-4.5	-16.9	.	.
COc1cc(NS(=O)(=O)c2ccc(NC(=O)c3ccc(Cl)cc3Cl)cc2)nc(OC)n1	2.9	.	.	.	.	.	.
OC(COCc1ccccc1)CN1CCN(c2ccccc2)CC1 (centres undefined)	-31.8	85.7*	86.3*	14.0	-4.3	?	?
COC(=O)C1CCN(Cc2cn(Cc3ccccc3)nc2-c2cc3ccccc3o2)CC1	-12.9	13.3	36.6*	-1.4	-10.6	-9.3%	8.0%
CCCSCCCNC(=O)c1ccccc1NC(=O)C1=CSCCO1	-6.9	7.0	28.1	-0.7	-6.8	2.2%	-0.6%
Cc1cccc(CN2C(=O)c3ccccc3Sc3ccc(C(=O)NC4CCCCC4)cc32)c1	-5.0	.	0.3	.	.	.	.
O=C(c1cccs1)N(Cc1ccco1)C1CCS(=O)(=O)C1 (centres undefined)	-19.9	40.8*	58.4*	?	20.8	16.6%	24.8%
CCOc1ccc(C=NCC(O)c2ccccc2)cc1 (centres undefined)	-2.3	12.9	20.8	3.0	-7.3	-3.8%	1.3%
c1nc(N2CCN(Cc3ccc4c(c3)OCO4)CC2)c2[nH]cnc2n1	.	.	.	9.2	81.5*	16.3%	2.82µM*
C/C(CC1(O)C(=O)N(Cc2ccccc2)c2ccccc21)=N\O (centres undefined)	-10.2	25.3	-0.3	-1.7	-13.8	.	.
COc1ccc(S(=O)(=O)N2CCCC2CNC(=O)C(=O)NC2CCCCCC2)cc1 (centres undefined)	-2.9	20.4	31.1*	4.3	19.3	8.4%	?
O=C(c1cccs1)N1CCN(Cc2cccc([N+](=O)[O-])c2)CC1	-16.4	38.1*	71.4*	-1.2	-7.1	24.0%	?
O=C(NCCCN1CCN(c2ccccc2F)CC1)Nc1ccc(F)cc1	-20.4	80.7*	75.7*	13.5	-4.2	-1.0%	?
Cc1cccc(C)c1OCCCn1c(CCNC(=O)C2CCCCC2)nc2ccccc21	8.0	.	0.4	.	.	.	.
SMILES	D2 PAM-1	D2 antagonist	D2 ag-1	D2 ag-2	D2 PAM-2	D3 ag	D2 ag-3
COCCN(C(=O)C1=COCCO1)c1c(N)n(CC(C)C)c(=O)[nH]c1=O	-1.2	-0.1	0.5	6.5	-2.6	-4.5%	22.5%
O=C(NC(Nc1nc2ccc([N+](=O)[O-])cc2s1)(C(F)(F)F)C(F)(F)F)c1cccnc1	-6.3	8.0	25.0	-2.8	-3.4	11.6%	-3.9%
COc1ccc(C2=Nn3c(nnc3-c3ccccn3)SC2)cc1OC	13.9	-15.1	1.7	-4.6	-3.7	.	.
Cc1ccc(C)c(S(=O)(=O)N2CCN(c3ncccn3)CC2)c1	4.0	.	.	3.1	-6.0	.	.
CCCN1CCC2(CC1)C(C#N)=C(N)Oc1c2sc2nc(C)cc(C)c12	-21.2	95.9*	77.7*	11.4	-2.8	21.8%	-2.4%
CN(CCOc1ccc(Cl)cc1)Cc1cccc(S(=O)(=O)N(C)C)c1	-37.1	48.3*	70.1*	12.8	-7.8	7.08µM*	?
CCN1CC2=C(OC(N)=C(C#N)C2c2cccs2)/C(=C/c2cccs2)C1 (centres undefined)	.	.	.	-1.7	-28.1	1.6%	-0.5%
CCCOc1ccc(C(=O)N2CCN(c3ccc(N)cc3Cl)CC2)cc1	-5.2	2.2	30.9*	-3.3	-3.0	-3.3%	1.8%
CN1CCc2c(sc(/N=C/c3c[nH]c4ccccc34)c2C#N)C1	-25.8	-6.0	49.3*	7.3	-19.5	11.9%	-3.6%
S=c1[nH]nc(C2CCCCC2)n1/N=C/c1ccccc1	-5.5	-10.2	-0.4	-9.8	-7.4	.	.
CC(CCc1ccccc1)NCc1cccc2ccccc12 (centres undefined)	-26.9	32.4*	57.1*	1.8	-78.0	15.7%	13.9%
O=C(NCc1ccccc1Cl)c1ccc2sc([C@@H]3O[C@H](CO)[C@H](O)[C@H](O)[C@H]3O)nc2c1	.	.	.	-10.0	-14.6	.	.
CCOc1ccc(CCNC(=O)CCCc2nnc3n(CC)c(=O)c4sccc4n23)cc1OCC	-1.5	.	-0.4	.	.	.	.
COc1ccccc1CCNC(=O)Cc1c(C)c2c(O)cc(C)cc2oc1=O	-4.2	.	-0.3	.	.	.	.
CC1CCCCN1c1cc2c(cc1F)c(=O)c(S(=O)(=O)c1ccccc1)cn2Cc1ccccc1 (centres undefined)	-15.7	.	-1.0	.	.	.	.
O=C(Cn1cnc2ccccc2c1=O)N1CCN(Cc2ccc3c(c2)OCO3)CC1	-12.6	55.2*	49.9*	?	-4.0	15.9%	?
